# A selection: hits, their analogues and other compounds. The true share with any hit is near 6.1%.
# ATXN viability = reduces viability in counter-screen for ATXN expression inhibitors | actives 0.49% (n = 400,000) | Potency, µM (series often up to 56.7 µM), most hits filed as cytotoxic | S2 cells (HEK-293 line with an ATXN2-luciferase reporter) viability, CellTiter-Fluor protease fluorescence, 24 h; further: nearly all actives have a fitted effect of over 40% in size
# TGFb inhibitor = inhibitors of TGF-b signaling; Potency, µM (series often up to 46.1 µM), usual class: inhibitors; HepG2 CAGA-GFP TGF-b/SMAD3 reporter, GFP fluorescence, 18 h; TGF-beta stimulated, 500 pg/mL final; AID 588855; actives 1.2% (n = 410,000); further: nearly all actives have a fitted effect of over 65% in size
#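 GFP signal (ex488/em500-530) from TGF-beta-stimulated HEPG2 CAGA-GFP cells, 500 pg/mL final, 18 h at 37 degrees C in DMEM plus 1% FBS, normalized to unstimulated and DMSO-stimulated controls.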
# Gal4-VP16 FLuc = counter-screen for ROR gamma inhibitors: Gal4-VP16 reporter; Potency, µM (series often up to 53.6 µM), hits mostly inhibitors; Drosophila S2 Gal4-VP16 UAS-luciferase, luminescence, 20 h; actives 3.5% (n = 310,000);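 further: Gal4-VP16 expression switched on by copper sulfate through the metallothionein promoter; nearly all actives have a fitted effect of over 50% in size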
# ATXN2 expr inh = reduces ATXN2 reporter expression in HEK-293 cells; HEK-293 ATXN2-luciferase reporter, luminescence, 24 h; Potency, µM (series often up to 57 µM), most hits filed as inhibitors; actives 0.72% (n = 360,000); AID 1745845; further: nearly all actives have a fitted effect of over 55% in size
#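 qHTS (up to 57 uM final) was run with 24 h compound exposure of reporter cells at 37 °C. Each well was multiplexed: SteadyGlo luminescence measured ATXN2-luciferase expression after a fluorogenic Gly-Phe-AFC viability readout (25 uM final).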
# HepG2 tox-1 = HepG2 cytotoxicity, counter-screen for TGF-b inhibitors | HepG2 CAGA-GFP viability, ATP luminescence, 18 h | actives 0.76% (n = 410,000) | AID 588856 | Potency, µM (highest dose often 46.1 µM), actives largely listed as cytotoxic
#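 CellTiter-Glo luminescence gave cytotoxicity after 18 hours at 37 degrees C. The cells were HepG2 CAGA-GFP in 1% FBS DMEM, stimulated with 500 pg/mL TGF-beta after compound addition. %Activity was normalised to no-cell wells (complete cell-killing) and DMSO (no toxicity), and curves were fitted and classified.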
# RORgamma inh = ROR gamma (mouse) transcription inhibition | P51450 | actives 5.4% (n = 310,000) | Drosophila S2 Gal4-RORgamma UAS-luciferase reporter, 20 h | Potency, µM (series often up to 53.6 µM), actives largely listed as inhibitors; further: nearly all actives have a fitted effect of over 60% in size
# Target sequence (P51450 whole entry, looked up, the tested form may be a part): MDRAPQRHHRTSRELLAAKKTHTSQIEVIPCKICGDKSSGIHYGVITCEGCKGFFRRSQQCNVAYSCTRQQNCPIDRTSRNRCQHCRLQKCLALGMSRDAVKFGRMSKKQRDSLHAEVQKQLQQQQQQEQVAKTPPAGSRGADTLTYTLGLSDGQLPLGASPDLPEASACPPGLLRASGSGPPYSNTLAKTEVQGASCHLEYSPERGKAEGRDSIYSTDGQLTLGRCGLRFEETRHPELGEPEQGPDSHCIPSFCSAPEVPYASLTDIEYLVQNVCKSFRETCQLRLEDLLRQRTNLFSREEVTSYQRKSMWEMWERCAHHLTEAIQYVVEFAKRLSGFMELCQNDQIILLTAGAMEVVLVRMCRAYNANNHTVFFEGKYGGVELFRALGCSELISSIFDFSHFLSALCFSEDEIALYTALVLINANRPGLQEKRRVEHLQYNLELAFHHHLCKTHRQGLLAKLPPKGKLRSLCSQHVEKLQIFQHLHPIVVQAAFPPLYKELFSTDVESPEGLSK
#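 Using a luciferase readout, inhibitors were identified by reduced reporter activity in Drosophila cells coexpressing a copper-inducible Gal4–ROR gamma fusion and UAS-driven Photinus luciferase, incubated 20 hr after 700 uM copper sulfate.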
# TGFb CAGA inh = TGF-b pathway inhibition, cherry-pick retest; shares compounds with TGFb inhibitor; HepG2 CAGA-GFP TGF-b reporter, GFP fluorescence, 18 h; cells stimulated with TGF-beta, 500 pg/mL; Potency, µM (top dose mostly 46.1 µM), actives largely listed as inhibitors; actives 63% (n = 1,600); further: nearly all actives have a fitted effect of over 65% in size
# HepG2 tox-2 = counter-screen for TGF-b inhibitors: cytotoxicity in HepG2 cells; shares compounds with TGFb inhibitor; HepG2 CAGA-GFP viability, ATP luminescence, 18 h; cells stimulated with TGF-beta, 500 pg/mL; Potency, µM (doses to about 46.1 µM), hits mostly inhibitors; actives 27% (n = 1,600); AID 720535; further: nearly all actives have a fitted effect of over 70% in size
# CCL64 TGFb inh = orthogonal confirmation of TGF-b inhibitors in CCL64 cells. shares compounds with TGFb inhibitor. CCL64 CAGA-GFP reporter, TGF-b stimulated, GFP fluorescence, 18 h. Potency, µM (series often up to 46.1 µM), hits mostly inhibitors. actives 41% (n = 1,600). AID 720536; further: nearly all actives have a fitted effect of over 65% in size
# COP TGFb inh = blocks TGF-b signaling in HepG2 COP reporter. shares compounds with TGFb inhibitor. HepG2 COP-GFP TGF-b reporter, GFP fluorescence, 18 h; cells stimulated by added recombinant TGF-beta. Potency, µM (highest dose often 46.1 µM), usual class: inhibitors. actives 3% (n = 1,600); further: nearly all actives have a fitted effect of over 70% in size
# A number is an active result; . = inactive; ? = inconclusive; / = not tested or not shown; [ ] = dose if it differs, or a comment. The call rests on the fitted dose curve; in most records, active means well fitted curve in the direction sought with a large enough effect; inconclusive means small, poorly fitted or top-dose-only effect, or another doubt; inactive means no such curve, though single readings can be large; an effect the other way counts as inactive or inconclusive.
SMILES,ATXN viability,TGFb inhibitor,Gal4-VP16 FLuc,ATXN2 expr inh,HepG2 tox-1,RORgamma inh,TGFb CAGA inh,HepG2 tox-2,CCL64 TGFb inh,COP TGFb inh
O=C(CCNc1cccc(F)c1)c1cccc([N+](=O)[O-])c1,.,13µM,.,.,.,?,10µM,?,?,.
CC1(C(=O)Nc2ccccc2Cc2ccccc2)CCN1Cc1ccccc1Cl (stereo not given),.,12.6µM,/,?,.,/,9.2µM,?,16.4µM,.
C=CCNc1ncnc2c1[nH]c1ccc(C)cc12,.,7.9µM,?,.,.,?,?,.,?,.
CCOC(=O)N=Nc1c2ccccc2c2nc3no[nH]c3nc12,/,0.71µM,4µM,?,0.79µM,0.35µM,0.65µM,0.73µM,1.3µM,0.73µM
NC(=S)N=Nc1c(O)n(CCCl)c2ccc(Br)cc12,?,?,3.5µM,?,.,0.79µM,.,?,?,.
O=C(CN1C(=O)C2CCCCN2c2ccc(C(=O)N3CCCC3)cc21)NCc1ccc(F)cc1 (stereo not given),.,.,/,.,.,/,/,/,/,/
Cc1ccc2oc(-c3ccc(Cl)c(NC(=O)c4ccc(OC(C)C)cc4)c3)nc2c1,.,.,/,.,.,/,/,/,/,/
O=C(Oc1c(Cl)cc(Cl)c2cccnc12)c1cccs1,?,3.5µM,1µM,?,.,0.63µM,21µM,?,?,.
CC(=O)c1cccc(NC(=O)CSc2nnc3ccc(-c4ccc(C)cc4)nn23)c1,/,?,/,/,.,/,/,/,/,/
CC(=O)Nc1nc(C)c(-c2csc(Nc3cccc([N+](=O)[O-])c3)n2)s1,.,?,.,?,.,.,.,?,?,.
COc1ccc(C(NC(=O)C2CCN(CCOc3ccc(Cl)cc3Cl)CC2)c2cccs2)cc1 (stereo not given),?,4.5µM,/,.,5µM,/,?,?,?,?
O=C(c1cccc([N+](=O)[O-])c1)N1CCN(CCc2ccncc2)CC1,.,.,/,.,.,/,/,/,/,/
OC1(c2ccc3c(c2)CN(Cc2nccs2)CCO3)CCN(c2ccccc2F)CC1,.,/,/,/,/,/,/,/,/,/
CCN(CC)S(=O)(=O)c1cccc(C(=O)Nc2ccccc2C(=O)Nc2ccc(OC)cc2)c1,.,?,/,.,.,/,/,/,/,/
CSc1cccc(NC(=O)CCCOc2ccc(Cl)cc2C)c1,.,12.6µM,.,.,.,?,20.6µM,.,.,.
COc1cccc(NC(=S)N(CCN(C)C)C(C)c2ccco2)c1 (stereo not given),.,.,.,.,.,?,/,/,/,/
CC/C(C)=N/O,/,/,.,/,/,.,/,/,/,/
Cc1nn2c(NCc3ccccn3)c3c(nc2c1-c1ccccc1)CCC3,?,11µM,0.56µM,?,.,0.1µM,?,?,?,.
Cc1cccc(CC(=O)N2CC(=O)Nc3ccc(Br)cc3C2c2ccc(F)cc2)c1 (stereo not given),?,?,/,?,.,/,/,/,/,/
O=C(c1ccc2c(=O)n(Cc3ccco3)c(=S)[nH]c2c1)N1CCN(c2ccccc2)CC1,.,.,.,.,.,?,/,/,/,/
O=C(NCc1ccncc1)c1ccc2nc(Cc3ccccc3F)oc2c1,.,?,.,.,.,.,?,.,.,.
C/C(=N\NC(=O)c1ccccc1OCc1ccc(F)cc1)c1ccccn1,?,11µM,/,/,.,/,15µM,?,8.2µM,.
CCOC(=O)N/N=C/c1cn(Cc2ccc(Cl)cc2)c2ccccc12,.,13µM,?,.,.,.,4.1µM,2.6µM,.,.
COc1ccc(/C=N\NC(=O)c2cccc([N+](=O)[O-])c2)cc1Cn1cc([N+](=O)[O-])cn1,/,/,.,/,/,.,/,/,/,/
CC1=C(Nc2ccc(C(=O)O)cc2)C(=O)c2ccccc2C1=O,?,7.94µM,?,.,.,.,14.6µM,?,.,.
SMILES,ATXN viability,TGFb inhibitor,Gal4-VP16 FLuc,ATXN2 expr inh,HepG2 tox-1,RORgamma inh,TGFb CAGA inh,HepG2 tox-2,CCL64 TGFb inh,COP TGFb inh
Cc1cc(OCCCC(=O)Nc2cccc(-n3cnnn3)c2)ccc1Cl,?,13µM,.,/,.,?,?,?,.,.
COc1ccc(Cn2c(CNS(=O)(=O)c3ccc(Cl)s3)nc3cccnc32)cc1,/,?,/,/,.,/,/,/,/,/
NCc1ccccc1CC(=O)N[C@@H]1C(=O)N2C(C(=O)O)=C(CSc3nnnn3CC(=O)O)CS[C@H]12,.,/,/,/,/,/,/,/,/,/
CN(C(=O)CN1C(=O)S/C(=C\c2ccccc2Cl)C1=O)C1CCS(=O)(=O)C1 (stereo not given),.,.,.,.,.,.,/,/,/,/
CN(C)C(=O)c1ccc(-c2cc3onc(-c4ccccc4)c3c(=O)n2C)cc1,.,?,/,.,.,/,.,.,.,.
COc1ccc(S(=O)(=O)/N=C2\C=C(Nc3ccc(O)cc3)C(=O)c3ccccc32)cc1,6.31µM,0.794µM,5.62µM,3.16µM,0.891µM,10µM,0.581µM,4.11µM,1.3µM,?
CCOC(=O)N1CCN(C(=O)COc2cccc3c2CCN(Cc2cccc(C)c2)C3=O)CC1,.,?,.,.,.,?,?,.,?,.
CC(C)NC(=O)N(C)C[C@H]1Oc2ccc(NS(=O)(=O)c3ccc(Cl)cc3)cc2CC(=O)N([C@@H](C)CO)C[C@@H]1C,.,?,/,.,.,/,.,.,.,.
